Source: PubChem BioAssay AID2825 (Sanford-Burnham Center for Chemical Genomics, 2010)
Screen size: about 330,000 compounds; about 1,300 (0.39%) were called active.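 The calls were made as follows: active = inhibition of 50% or more; inactive = inhibition below 50%.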 The list comes from a sample in which actives are over-represented; it also holds similar structures and randomly drawn compounds.

Assay: NALP3 inflammasome inhibitors in reconstituted yeast, primary screen, luminescence, uHTS (AID 2825);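 also: plate controls were induced DMSO wells for no effect and uninduced yeast grown without galactose for full effect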
Details: Yeast reconstituted NLRP3/ASC/caspase-1, beta-gal luminescence, 24 h; at 10 µM; stronger effect = higher value

| SMILES | inhibition |
| --- | --- |
| CC1(C)Cc2c(sc3nc(SCC(=O)NCc4ccccc4)n(-c4ccccc4)c(=O)c23)CS1 | -8.33% (inactive) |
| O=C1C=C(c2ccc(Cl)cc2)C(=O)N1Nc1ccccc1 | 74.6% (active) |
| CCCc1nc2c(c(=O)c3ccccc3n2C)c(=O)n1C1CCCCCC1 | 64.7% (active) |
| CCN(CC(=O)Nc1ccc(NC(C)=O)cc1)C(=O)CSC(=S)N1CCCC1 | 4.68% (inactive) |
| Cc1ccc(-c2nnc(Nc3ccc(C(=O)N(C)C)cc3)c3ccccc23)cc1S(N)(=O)=O | 15.1% (inactive) |
| O=C(CNC(=O)c1ccc(Br)o1)Nc1ccccc1 | 22.4% (inactive) |
| CC1CC(C)CN(S(=O)(=O)c2cccc3nonc23)C1 (centres undefined) | 25% (inactive) |
| COc1ccccc1C(=O)Nc1ccc(NC(=O)c2ccco2)c(C)c1 | 50.8% (active) |
| CCN(CC)C(=O)c1sc2nc(-c3ccccc3)ccc2c1N | 20.7% (inactive) |
| OCCC1CN(Cc2cnc(-c3ccccc3)s2)CCN1CCc1ccccc1 (centres undefined) | 1.33% (inactive) |
| COc1cc(NC(=O)C2=CC(c3ccco3)=NS(=O)(=O)N2C)cc(OC)c1OC | 2.53% (inactive) |
| O=C(Cn1ccc2cc(S(=O)(=O)N3CCCC3)ccc21)NCc1ccccc1 | 11.6% (inactive) |
| COc1ccc(NC(=O)C2CCC(CNC(=O)[C@@H]3Cc4ccccc4CN3)CC2)cc1 (some centres undefined) | -1.77% (inactive) |
| CN(Cc1nc2ccccc2s1)C(=O)c1ccc(F)cc1 | 14.9% (inactive) |
| CC1CCN(Cc2nc3c(c(=O)n(C)c(=O)n3C)n2CCc2ccccc2)CC1 | 21.2% (inactive) |
| CCOc1ccc(-n2c(SCC(=O)OC)nc3sc4c(c3c2=O)CCN(C)C4)cc1 | -6.96% (inactive) |
| CC(C)(c1ccccc1)c1ccc(OCCN2CCCC2)cc1 | 31.2% (inactive) |
| COCCN(C(=O)CC1CCCCC1)c1c(N)n(CC(C)C)c(=O)[nH]c1=O | 6.27% (inactive) |
| CC(NC(=O)c1ccco1)C(=O)Nc1nc(-c2ccccn2)cs1 (centres undefined) | 6.56% (inactive) |
| CCn1c(=S)sc2c(=O)n(CC(=O)Nc3ccc(OC)cc3)c(C)nc21 | 18.2% (inactive) |
| Cc1cc(C(=O)COc2ccc(Br)cc2F)c(C)n1C1CC1 | 58.4% (active) |
| CCOC(=O)c1c(C)[nH]c(C(=O)OCC(=O)c2ccc(OC)cc2OC)c1C | 22.6% (inactive) |
| O=c1[nH]c(CCl)nc2cc(-c3ccc(Cl)cc3)sc12 | 2.25% (inactive) |
| CCCCCCC12CCC(C(=O)O)(CC1)CC2 | 54.3% (active) |
| COc1cccc(C(=O)Oc2cc(C)[nH]c(=O)c2[N+](=O)[O-])c1 | 16% (inactive) |

| SMILES | inhibition |
| --- | --- |
| Cc1cc(C)nc(N/N=C/c2c(CO)cnc(C)c2O)n1 | 15.2% (inactive) |
| CC(C)n1c(-c2cccs2)nc2ccccc21 | 19% (inactive) |
| COc1ccccc1C1C(C#N)=C(N)Oc2c1c(-c1ccccc1)nn2-c1ccccc1 (centres undefined) | 9.88% (inactive) |
| Cc1ccc(-n2cnc3ncnc(-c4ccccc4)c32)cc1 | 7.02% (inactive) |
| O=C(/C=C/c1ccc(OCc2c(F)cccc2Cl)cc1)N1CCOCC1 | 28.2% (inactive) |
| O=C(CSc1ccc(-c2ccc(-n3cccn3)cc2)nn1)Nc1ccc([N+](=O)[O-])cc1 | 51.4% (active) |
| COCCNC(=S)N1CCN(C)CC1 | 5.02% (inactive) |
| O=C(CSc1ncnc2c1oc1ccccc12)NC1CCCC1 | 52% (active) |
| CN1CCN(c2ccc(S(=O)(=O)N3CCOCC3)cc2NC(=O)CCc2ccccc2)CC1 | 12.1% (inactive) |
| COc1ccc(-c2n[nH]c3c2CN(C(=O)c2ccc(F)cc2)CC3)cc1 | 19% (inactive) |
| Cc1sc2ncnc(Sc3nc4ccccc4s3)c2c1C | 6.48% (inactive) |
| CC(C)n1c(COc2ccccc2)nc2ccccc21 | 57.2% (active) |
| CCOC(=O)C1=C(C)NC(C)=C(C(=O)OCC)C1C1=COCCO1 | 22.7% (inactive) |
| COc1cccc(C(=O)NC(=O)Nc2nc(C)cc(C(F)(F)F)n2)c1 | 6.49% (inactive) |
| Oc1ccc(Br)cc1/C=N/Nc1ccccn1 | 51.7% (active) |
| N#Cc1nc(COc2ccc(-c3ccccc3)cc2)oc1NCc1cccnc1 | 2.98% (inactive) |
| COc1cc(OC)cc(C(=O)Nc2ccc(-c3nc4ccccc4o3)c(O)c2)c1 | 10.3% (inactive) |
| O=C(CCNC(=O)c1ccccc1)NN=Cc1ccc(Br)o1 | 20.8% (inactive) |
| COc1cc(C(=O)OCc2cc(=O)n3ccsc3n2)ccc1OC(C)C | 16.3% (inactive) |
| C=CCN1C(=O)C(O)(CC(=O)c2ccc(Cl)cc2)c2ccccc21 (centres undefined) | -10.4% (inactive) |
| CCOC(=O)C1CCN(Cc2c(C(=O)N3CCOCC3)nc3c(C)cccn23)CC1 | 9.59% (inactive) |
| CC(C)C[C@H](NC(=O)NCCc1ccc(Cl)cc1)C(=O)O | 2.68% (inactive) |
| COCCN1CCn2c(nc3cc(NS(C)(=O)=O)ccc32)C1 | 10.9% (inactive) |
| COc1cc(CNCc2ccc3c(c2)OCO3)c([N+](=O)[O-])cc1OC | 20.4% (inactive) |
| Nc1c(-c2cccc(Cl)c2)cnn1-c1cccc([N+](=O)[O-])c1 | 50.4% (active) |

| SMILES | inhibition |
| --- | --- |
| COc1cc(OC)c(C(=S)N2CCCC2)cc1OC | 16% (inactive) |
| O=C(Nc1ccc(S(=O)(=O)N2CCCCC2)cc1)C1CCN(C(=O)c2ccc(F)cc2)CC1 | 8.87% (inactive) |
| O=C(NCC1CCCO1)c1ccc(S(=O)(=O)Nc2ccc(F)cc2)cc1 (centres undefined) | 16.8% (inactive) |
| O=C(Nc1cc(S(=O)(=O)N2CCCCC2)ccc1Cl)C1COc2ccccc2O1 (centres undefined) | 4.78% (inactive) |
| O=C(Nc1ccc2oc(-c3ccccc3F)nc2c1)c1ccco1 | 54.8% (active) |
| COc1ccc(-c2oc(/N=C/N3CCCC3)c(C#N)c2-c2ccc(OC)cc2)cc1 | 15.6% (inactive) |
| C=C(C)c1cccc(C(C)(C)NC(=O)NCCN(CC)CC)c1 | 5.58% (inactive) |
| CC(C)Cc1cc(C(=O)Nc2cc(Br)ccc2O)no1 | 29.5% (inactive) |
| Cn1c(=O)c(C(=O)Nc2ncccn2)c(O)c2ccccc21 | 50.1% (active) |
| Cc1ccc(CNC(=O)Cn2cnc(S(=O)(=O)N3CCCCC3)c2)o1 | 4.74% (inactive) |
| CCn1c(=O)c(C(=O)NCc2ccc3c(c2)OCO3)c(O)c2ccccc21 | 17.1% (inactive) |
| COCCNC(=O)CCCn1c(=O)c2ccccc2n(Cc2cccc([N+](=O)[O-])c2)c1=O | -0.805% (inactive) |
| C[C@@H]1C[C@@H]2O[C@H]2/C=C\C=C\C(=O)Cc2c(Cl)c(O)cc(O)c2C(=O)O1 | 53.1% (active) |
| O=C(COC(=O)c1cc[n+]([O-])cc1)Nc1ccc(Cl)c(C(F)(F)F)c1 | -2.4% (inactive) |
| CCOC(OCC)c1ccc(/C=C\c2nccc(N)n2)cc1 | 14.7% (inactive) |
| O=C(COC(=O)CCc1c[nH]c(=O)[nH]1)Nc1ccccc1Cl | -10.9% (inactive) |
| Fc1ccc2cnc(-c3ccccc3)cc2c1 | 34.3% (inactive) |
| Cn1c2ccccc2c2c(C(=O)N3CCN(c4ccc(F)cc4)CC3)cn(C3CCCC3)c(=O)c21 | 15.6% (inactive) |
| COc1cc(N2C(=O)CSC2=S)cc(OC)c1OC | 58.3% (active) |
| Cc1cc(C(=O)COc2ccccc2Cl)c(C)n1C1CC1 | 21.7% (inactive) |
| O=C(COC(=O)c1ccccc1SCC(=O)N1CCCC1)Nc1ccccc1OC(F)F | 19.4% (inactive) |
| CCN(CC)c1ccc(/C=N/Nc2nc(C)cc(C)n2)c(O)c1 | 58.1% (active) |
| O=C(CSc1nnc(-c2ccccc2O)o1)NC1CCCCC1 | 35.2% (inactive) |
| CC(NC(=O)c1cc2cc(Cl)ccc2oc1=N)c1ccccc1 (centres undefined) | 14.4% (inactive) |
| Cc1onc(-c2ccccc2Cl)c1C(=O)OCc1nnc(-c2ccccc2)o1 | 27.8% (inactive) |

| SMILES | inhibition |
| --- | --- |
| CC(C)C(=O)Nc1ccc2c(c1)oc1ccccc12 | 56.7% (active) |
| O=C(c1ccccc1)c1cc(-c2ccccn2)c(N2CCOCC2)s1 | -6.23% (inactive) |
| Cc1cc(=O)oc2cc(NC(=O)C(C)Oc3ccccc3)ccc12 (centres undefined) | 10.8% (inactive) |
| O=C(c1ccncc1)N1CCN(S(=O)(=O)c2cc(C(F)(F)F)cc(C(F)(F)F)c2)CC1 | 6.83% (inactive) |
| CC1CC2=C(CC1/C=N/NC(N)=S)C(C)(C)CCC2 (centres undefined) | 68.6% (active) |
| CCc1ccc(NC(=O)NC(C)c2ccc3c(c2)OCO3)cc1 (centres undefined) | 24.3% (inactive) |
| O=C1CC(c2ccccc2)CC(O)=C1C=NCCN1CCOCC1 (centres undefined) | 29.8% (inactive) |
| Cn1nccc1/C=N\NC(=O)c1ccc(Cl)cc1 | 19.2% (inactive) |
| Cc1onc(-c2c(Cl)cccc2Cl)c1C(=O)c1c[nH]c(C(=O)NC2CC2)c1 | 12.6% (inactive) |
| Cc1ccccc1S(=O)(=O)Cc1ccc(C(=O)NCCN2CCCCC2C)o1 (centres undefined) | 13.3% (inactive) |
| COc1ccc(CC(=O)Nc2sc(Cc3ccccc3)c(C)c2C(N)=O)cc1 | 25.1% (inactive) |
| O=C(Nc1ccccc1)c1cc2ccccc2[nH]1 | 58.5% (active) |
| O=[N+]([O-])/C=C/c1ccc2c(ccn2Cc2ccccc2)c1 | 92.3% (active) |
| Cc1nn(Cc2ccccc2)c(C)c1C(=O)N1CCN(CC(=O)Nc2ccccc2Cl)CC1 | 14.5% (inactive) |
| COCCCNCCOCCOc1ccc(Cl)cc1Br | 3.7% (inactive) |
| CC(=O)c1c(C)[nH]c(C(=O)COc2ccc3c(C)cc(=O)oc3c2)c1C | 17.5% (inactive) |
| C=CCn1c(=O)c(C(=O)Nc2ncccc2O)c(O)c2ccccc21 | 22.7% (inactive) |
| CC(C)NS(=O)(=O)c1ccc(OCC(=O)NC2CCCCCC2)cc1 | 10.4% (inactive) |
| O=C(CSc1nnc2c(n1)[nH]c1ccccc12)NC1CCCCC1 | 18.6% (inactive) |
| CCc1noc(C)c1C(=O)Nc1nc(-c2ccccc2)cs1 | 45.9% (inactive) |
| O=C(O)CC1=C(Nc2ccccc2)C(=O)N(c2ccccc2)C1c1ccc(Cl)cc1 (centres undefined) | 15% (inactive) |
| O=C(c1cccc(S(=O)(=O)N2CCCC2)c1)N(Cc1ccco1)C1CCS(=O)(=O)C1 (centres undefined) | 19.1% (inactive) |
| Cc1cc(NC(=O)CN2C(=O)NC(C)(CCc3ccccc3)C2=O)no1 (centres undefined) | -3.27% (inactive) |
| CC(Oc1ccc2c(-c3ccccc3)cc(=O)oc2c1)C(=O)NC(Cc1c[nH]c2ccccc12)C(=O)O (centres undefined) | 18.5% (inactive) |
